The target in experiment [1] is Serine/threonine-protein kinase pim-2 (Homo sapiens) (UniProt Q9P1W9). The conditions noted are these: at 1 µM.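 Further: each value is a mean of the inhibition measurements against the kinase.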
Experiment [2] addresses Serine/threonine-protein kinase pim-3 (Homo sapiens) (UniProt Q86V86). The following applies: at 0.1 µM.
For experiment [3] the target is unchanged. The following applies: at 1 µM.
The target in experiment [4] is T1, MAP kinase-activated protein kinase 5 (Homo sapiens) (UniProt Q8IW41).
T1 sequence (whole entry): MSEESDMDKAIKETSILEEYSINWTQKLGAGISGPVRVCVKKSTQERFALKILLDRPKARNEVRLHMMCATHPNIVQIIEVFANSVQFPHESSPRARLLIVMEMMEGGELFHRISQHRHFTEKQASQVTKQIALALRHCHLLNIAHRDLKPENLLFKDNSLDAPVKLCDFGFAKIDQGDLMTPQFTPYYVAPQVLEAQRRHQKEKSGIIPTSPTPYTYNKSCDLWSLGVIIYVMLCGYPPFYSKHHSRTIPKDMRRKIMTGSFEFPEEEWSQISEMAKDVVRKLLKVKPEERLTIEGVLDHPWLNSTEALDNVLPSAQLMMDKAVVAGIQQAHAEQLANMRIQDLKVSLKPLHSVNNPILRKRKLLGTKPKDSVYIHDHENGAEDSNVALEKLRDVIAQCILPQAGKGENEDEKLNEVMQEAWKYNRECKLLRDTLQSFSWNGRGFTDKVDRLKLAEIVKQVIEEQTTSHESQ
The following applies: at 0.1 µM.

Experiment [5] concerns the target T1, MAP kinase-activated protein kinase 5 (Homo sapiens). The conditions noted are these: at 1 µM.
Experiment [6] deals with Serine/threonine-protein kinase SIK1 (Homo sapiens) (UniProt P57059). The conditions noted are these: at 0.1 µM.
Experiment [7] has the same target. The conditions noted are these: at 1 µM.
Experiment [8] has as its target Serine/threonine-protein kinase SIK2 (Homo sapiens) (UniProt Q9H0K1). The following applies: at 0.1 µM.
For experiment [9] the target is unchanged. The following applies: at 1 µM.
In experiment [10] the target is T2, Serine/threonine-protein kinase TBK1 (Homo sapiens) (UniProt Q9UHD2).
T2 sequence (whole entry): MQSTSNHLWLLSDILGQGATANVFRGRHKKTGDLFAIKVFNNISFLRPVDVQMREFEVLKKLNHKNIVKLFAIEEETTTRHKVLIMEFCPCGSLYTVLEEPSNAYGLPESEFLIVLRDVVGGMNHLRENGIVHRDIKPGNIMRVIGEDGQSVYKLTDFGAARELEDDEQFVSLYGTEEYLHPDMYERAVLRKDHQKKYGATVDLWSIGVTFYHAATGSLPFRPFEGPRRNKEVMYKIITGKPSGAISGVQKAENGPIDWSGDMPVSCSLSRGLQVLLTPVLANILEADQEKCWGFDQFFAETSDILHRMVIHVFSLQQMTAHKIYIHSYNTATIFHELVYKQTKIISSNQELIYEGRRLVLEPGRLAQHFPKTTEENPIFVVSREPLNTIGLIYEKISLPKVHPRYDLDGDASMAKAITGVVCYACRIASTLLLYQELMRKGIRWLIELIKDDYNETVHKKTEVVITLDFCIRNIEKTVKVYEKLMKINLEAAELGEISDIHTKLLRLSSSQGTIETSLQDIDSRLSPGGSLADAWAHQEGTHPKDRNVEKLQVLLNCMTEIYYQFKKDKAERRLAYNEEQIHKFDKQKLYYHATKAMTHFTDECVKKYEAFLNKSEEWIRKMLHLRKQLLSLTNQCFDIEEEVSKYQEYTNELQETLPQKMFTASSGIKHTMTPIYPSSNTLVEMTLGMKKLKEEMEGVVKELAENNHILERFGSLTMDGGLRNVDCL
The conditions noted are these: at 0.1 µM.

Experiment [11] deals with T2, Serine/threonine-protein kinase TBK1 (Homo sapiens). The conditions noted are these: at 1 µM.
The target in experiment [12] is T3, Testis-specific serine/threonine-protein kinase 1 (Homo sapiens) (UniProt Q9BXA7).
T3 sequence (whole entry): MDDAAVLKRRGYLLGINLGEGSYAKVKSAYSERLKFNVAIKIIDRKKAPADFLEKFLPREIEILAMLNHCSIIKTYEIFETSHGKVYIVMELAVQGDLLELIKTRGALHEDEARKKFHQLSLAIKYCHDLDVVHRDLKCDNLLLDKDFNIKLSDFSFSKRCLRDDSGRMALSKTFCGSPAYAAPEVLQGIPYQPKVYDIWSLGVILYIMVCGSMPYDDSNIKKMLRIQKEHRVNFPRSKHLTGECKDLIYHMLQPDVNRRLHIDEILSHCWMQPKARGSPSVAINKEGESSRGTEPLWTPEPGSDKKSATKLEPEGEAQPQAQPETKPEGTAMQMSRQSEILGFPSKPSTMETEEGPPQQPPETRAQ
The following applies: at 0.1 µM.

The target of experiment [13] is T3, Testis-specific serine/threonine-protein kinase 1 (Homo sapiens). The conditions noted are these: at 1 µM.
In experiment [14] the target is T4, Testis-specific serine/threonine-protein kinase 2 (Homo sapiens) (UniProt Q96PF2).
T4 sequence (whole entry): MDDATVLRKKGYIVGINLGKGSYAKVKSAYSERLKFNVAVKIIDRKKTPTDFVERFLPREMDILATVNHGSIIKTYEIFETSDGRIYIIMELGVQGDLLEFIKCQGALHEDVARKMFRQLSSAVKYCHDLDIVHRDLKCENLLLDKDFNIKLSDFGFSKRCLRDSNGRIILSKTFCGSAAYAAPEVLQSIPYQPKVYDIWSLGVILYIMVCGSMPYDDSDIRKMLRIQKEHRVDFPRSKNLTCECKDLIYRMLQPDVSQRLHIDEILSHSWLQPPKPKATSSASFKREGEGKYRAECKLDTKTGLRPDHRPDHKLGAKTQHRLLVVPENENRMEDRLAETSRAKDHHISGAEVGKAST
The conditions noted are these: at 0.1 µM.

Experiment [15] concerns the target T4, Testis-specific serine/threonine-protein kinase 2 (Homo sapiens). The conditions noted are these: at 1 µM.
Experiment [16] has as its target Casein kinase I isoform alpha (Homo sapiens) (UniProt P48729). The conditions noted are these: at 0.1 µM.
Experiment [17] shares this target. The conditions noted are these: at 1 µM.
The target of experiment [18] is Casein kinase I isoform gamma-1 (Homo sapiens) (UniProt Q9HCP0). The following applies: at 0.1 µM.
Experiment [19] shares this target. The conditions noted are these: at 1 µM.
The target of experiment [20] is Casein kinase I isoform gamma-2 (Homo sapiens) (UniProt P78368). The conditions noted are these: at 0.1 µM.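 Further: values are mean inhibition figures reported as part of the GSK PKIS dataset.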

For orientation: inhibition means the relative decrease from the control value, in per cent.

Structures are written as SMILES.

Sequence of Serine/threonine-protein kinase SIK2 (Homo sapiens) (Q9H0K1 whole entry, looked up): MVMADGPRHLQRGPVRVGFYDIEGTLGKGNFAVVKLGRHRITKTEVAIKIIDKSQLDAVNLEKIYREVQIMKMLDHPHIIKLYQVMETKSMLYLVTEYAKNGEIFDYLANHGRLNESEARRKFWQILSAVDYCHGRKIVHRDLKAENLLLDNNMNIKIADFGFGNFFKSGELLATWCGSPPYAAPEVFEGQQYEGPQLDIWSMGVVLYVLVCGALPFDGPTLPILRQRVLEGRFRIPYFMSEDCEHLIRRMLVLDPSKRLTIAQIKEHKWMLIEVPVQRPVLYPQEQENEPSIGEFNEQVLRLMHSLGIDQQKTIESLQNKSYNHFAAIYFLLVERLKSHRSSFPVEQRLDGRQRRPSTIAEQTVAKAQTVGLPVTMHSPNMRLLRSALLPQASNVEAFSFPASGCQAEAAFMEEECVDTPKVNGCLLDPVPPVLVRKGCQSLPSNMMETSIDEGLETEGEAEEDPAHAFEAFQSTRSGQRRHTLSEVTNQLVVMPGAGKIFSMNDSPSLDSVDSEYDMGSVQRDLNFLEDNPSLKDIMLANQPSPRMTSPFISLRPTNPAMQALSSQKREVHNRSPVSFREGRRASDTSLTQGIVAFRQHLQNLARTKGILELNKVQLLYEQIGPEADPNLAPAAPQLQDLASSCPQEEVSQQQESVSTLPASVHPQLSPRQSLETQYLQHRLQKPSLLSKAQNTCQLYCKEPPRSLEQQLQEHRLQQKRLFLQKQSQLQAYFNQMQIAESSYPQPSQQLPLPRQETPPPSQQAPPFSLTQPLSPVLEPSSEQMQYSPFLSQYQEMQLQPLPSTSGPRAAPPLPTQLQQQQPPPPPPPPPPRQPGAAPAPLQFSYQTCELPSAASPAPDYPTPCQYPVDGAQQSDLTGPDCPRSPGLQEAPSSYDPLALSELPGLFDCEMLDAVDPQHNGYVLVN
Sequence of Casein kinase I isoform alpha (Homo sapiens) (P48729 2-337 limits assumed): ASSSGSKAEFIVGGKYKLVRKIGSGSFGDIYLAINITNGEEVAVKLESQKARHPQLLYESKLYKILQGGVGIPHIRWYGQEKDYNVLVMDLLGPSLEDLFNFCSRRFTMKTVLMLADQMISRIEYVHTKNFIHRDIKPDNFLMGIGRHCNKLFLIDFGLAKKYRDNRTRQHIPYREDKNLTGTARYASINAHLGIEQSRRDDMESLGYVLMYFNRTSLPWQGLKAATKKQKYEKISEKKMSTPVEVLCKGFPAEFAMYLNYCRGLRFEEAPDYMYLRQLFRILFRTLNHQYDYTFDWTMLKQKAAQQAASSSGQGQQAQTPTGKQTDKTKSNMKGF
Sequence of Serine/threonine-protein kinase pim-2 (Homo sapiens) (Q9P1W9 whole entry, looked up): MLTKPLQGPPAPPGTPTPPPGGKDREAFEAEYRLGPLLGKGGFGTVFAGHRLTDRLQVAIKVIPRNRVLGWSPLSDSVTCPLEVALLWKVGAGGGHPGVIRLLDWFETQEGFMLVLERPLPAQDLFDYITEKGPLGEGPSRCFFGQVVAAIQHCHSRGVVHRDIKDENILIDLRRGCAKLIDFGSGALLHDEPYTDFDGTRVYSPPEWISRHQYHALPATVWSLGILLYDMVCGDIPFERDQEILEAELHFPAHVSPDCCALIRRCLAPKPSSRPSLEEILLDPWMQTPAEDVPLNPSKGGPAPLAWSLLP
Sequence of Serine/threonine-protein kinase SIK1 (Homo sapiens) (P57059 whole entry): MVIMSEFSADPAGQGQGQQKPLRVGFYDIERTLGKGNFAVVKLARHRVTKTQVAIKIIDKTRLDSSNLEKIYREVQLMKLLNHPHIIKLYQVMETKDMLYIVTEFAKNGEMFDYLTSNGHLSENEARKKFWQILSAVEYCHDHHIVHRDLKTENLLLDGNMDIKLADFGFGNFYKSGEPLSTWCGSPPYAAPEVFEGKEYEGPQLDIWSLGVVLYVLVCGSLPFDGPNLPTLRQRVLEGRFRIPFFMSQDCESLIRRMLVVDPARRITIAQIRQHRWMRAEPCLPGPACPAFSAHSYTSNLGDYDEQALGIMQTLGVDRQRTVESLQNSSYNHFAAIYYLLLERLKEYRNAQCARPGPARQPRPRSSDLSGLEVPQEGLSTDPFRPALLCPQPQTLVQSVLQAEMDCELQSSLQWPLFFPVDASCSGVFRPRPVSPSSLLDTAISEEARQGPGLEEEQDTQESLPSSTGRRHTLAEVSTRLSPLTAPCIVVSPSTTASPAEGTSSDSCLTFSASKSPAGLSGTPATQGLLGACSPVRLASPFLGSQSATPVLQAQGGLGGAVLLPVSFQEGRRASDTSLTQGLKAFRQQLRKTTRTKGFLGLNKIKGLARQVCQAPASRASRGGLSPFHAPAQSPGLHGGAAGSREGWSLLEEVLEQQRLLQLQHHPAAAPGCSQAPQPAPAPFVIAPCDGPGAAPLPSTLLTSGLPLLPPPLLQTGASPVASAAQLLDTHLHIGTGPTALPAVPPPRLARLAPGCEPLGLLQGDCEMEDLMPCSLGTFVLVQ
Sequence of Casein kinase I isoform gamma-1 (Homo sapiens) (Q9HCP0 whole entry, looked up, canonical isoform): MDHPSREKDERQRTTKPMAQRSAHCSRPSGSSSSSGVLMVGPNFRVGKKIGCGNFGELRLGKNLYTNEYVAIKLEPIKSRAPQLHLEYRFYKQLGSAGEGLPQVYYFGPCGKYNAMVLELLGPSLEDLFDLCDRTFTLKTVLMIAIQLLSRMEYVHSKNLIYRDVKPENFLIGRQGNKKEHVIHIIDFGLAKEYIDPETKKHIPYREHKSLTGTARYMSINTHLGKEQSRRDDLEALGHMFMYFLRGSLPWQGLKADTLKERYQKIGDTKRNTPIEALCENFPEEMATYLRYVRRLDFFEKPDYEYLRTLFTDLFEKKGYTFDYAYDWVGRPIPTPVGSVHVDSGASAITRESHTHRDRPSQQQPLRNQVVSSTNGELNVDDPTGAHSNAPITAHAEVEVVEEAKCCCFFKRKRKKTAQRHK
Sequence of Casein kinase I isoform gamma-2 (Homo sapiens) (P78368 whole entry, looked up, canonical isoform): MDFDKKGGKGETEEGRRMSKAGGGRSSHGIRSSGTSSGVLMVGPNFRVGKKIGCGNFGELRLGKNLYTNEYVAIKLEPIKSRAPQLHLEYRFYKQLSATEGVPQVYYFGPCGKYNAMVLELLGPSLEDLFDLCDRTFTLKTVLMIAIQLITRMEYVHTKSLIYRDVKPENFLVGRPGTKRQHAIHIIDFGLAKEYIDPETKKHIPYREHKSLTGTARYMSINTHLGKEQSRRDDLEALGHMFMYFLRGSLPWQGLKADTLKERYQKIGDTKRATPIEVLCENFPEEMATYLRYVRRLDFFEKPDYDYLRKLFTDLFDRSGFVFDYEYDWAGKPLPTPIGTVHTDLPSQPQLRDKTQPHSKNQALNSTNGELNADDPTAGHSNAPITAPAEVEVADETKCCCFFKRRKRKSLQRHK

As for `COc1cc(Nc2ncc3c(C)nc(-c4cccc(C(F)(F)F)c4)n3n2)cc(OC)c1OC`, the inhibition in experiment [1] was determined as 3.02%; in [2], 3.42%; in [3], 6.73%; in experiment [4], 1.19%; in experiment [5] it was 2.92%; in experiment [6] it was 3.9%. Besides, the inhibition stood at 15.9% in [7]; 10.9% in experiment [8]; 13.5% in experiment [9]; 1.64% in experiment [10]; 25.5% in experiment [11]; 4.46% in experiment [12]. Further, the inhibition is 9.14% in [13]; 4.53% in experiment [14]; 3.7% in experiment [15]; 7.78% in experiment [16]; 6.02% in experiment [17]; 2.94% in experiment [18]. The inhibition came to 4.47% in [19] and 2.07% in experiment [20].
Consider `CCc1nccc2c1nc(-c1nonc1N)n2CC`, for which the inhibition is 1.27% in experiment [1]; -0.38% in experiment [2]; -2.26% in experiment [3]; -0.45% in experiment [4]; -1.56% in [5]; 0.62% in [6]. In addition, the inhibition in [7] is 4.31%; in experiment [8], -4.39%; in [9], 6.79%; in [10] it was 1.12%; in experiment [11], 6.1%; in experiment [12], 0.58%. For the same compound, the inhibition was 0.27% in experiment [13]; -0.65% in experiment [14]; -0.91% in experiment [15]; 3.39% in experiment [16]; 3.67% in experiment [17]; 0.76% in experiment [18]. The results for the inhibition in experiment [19] and in [20] were 2.98% and 0.48%, respectively.
`C#Cc1cccc(Nc2ncnc3ccc(OCCCCNCCS(C)(=O)=O)cc23)c1`: the inhibition is -1.09% in experiment [1]; 6.18% in experiment [2]; 36.2% in experiment [3]; 2.33% in experiment [4]; 2.73% in experiment [5]; 8.26% in experiment [6]. The inhibition in experiment [7] came out at 38.7%; in experiment [8] it was 5.71%; in [9] it was 27.5%; in [10], 1.72%; in experiment [11] it was 8.32%; in [12], 6.03%. The inhibition in experiment [13] came out at 6.34%; in [14], 2.32%; in experiment [15] it was 2.71%; in experiment [16], 2.51%; in experiment [17], 7.93%; in experiment [18], 0.79%. Further, the inhibition in experiment [19] is 1.77%; in [20] it was 0.57%.
Regarding `Fc1ccc(-c2nc3n(c2-c2ccncc2)CCS3)cc1`, the inhibition is -3.08% in [1]; -1.3% in experiment [2]; -1.87% in [3]; 1.2% in experiment [4]; 0.34% in [5]; 5% in experiment [6]. Moreover, the inhibition in experiment [7] is 13.5%; in experiment [8], 1.21%; in experiment [9], 7.35%; in [10], 2.27%; in [11] it was 2.87%; in experiment [12] it was 3.08%. The inhibition in [13] is 2.73%; in experiment [14], 1.01%; in [15] it was 0.48%; in experiment [16] it was 10.8%; in experiment [17], 42.4%; in [18] it was 0.76%. Besides, the figures for the inhibition in experiment [19] and in [20] were 5.36% and -1.13%, respectively.
Consider `CN1CCN(CCCNc2nc3ccc(Oc4ccc(NC(=O)Nc5cc(C(F)(F)F)ccc5F)cc4)cc3[nH]2)CC1`, for which the inhibition in experiment [1] is -1.74%; in experiment [2] it was 1.11%; in experiment [3], -0.28%; in experiment [4] it was -0.1%; in [5], -1.41%; in [6] it was 0.75%. In addition, the inhibition was 3.99% in [7]; -2.3% in [8]; 0.76% in experiment [9]; 1.88% in experiment [10]; 3.78% in [11]; 0.87% in [12]. The inhibition in experiment [13] was -0.16%; in experiment [14], -0.81%; in [15], -1.46%; in experiment [16] it was 1.84%; in experiment [17] it was 0.56%; in experiment [18], -1.36%. Moreover, the results for the inhibition in [19] and in [20] were -3.19% and -4.72%, respectively.
Take `O=C1Nc2ccc(I)cc2C1=Cc1cc(Br)c(O)c(Br)c1`: the inhibition in experiment [1] stood at 18.2%; in experiment [2], 1.85%; in experiment [3] it was 17.7%; in experiment [4], 1.19%; in experiment [5], 1.78%; in [6] it was 8.91%. Also, the inhibition in experiment [7] came to 9.38%; in [8] it was 4.92%; in experiment [9], 9.04%; in experiment [10] it was 3.66%; in experiment [11] it was 2.5%; in experiment [12] it was 4.56%. The inhibition in experiment [13] came to 5.45%; in experiment [14], 2.33%; in [15], 2.81%; in experiment [16], 5.08%; in [17], 6.76%; in [18], 3.7%. Also, the inhibition in experiment [19] amounted to 5.38%; in experiment [20], 3.7%.
As for `CCc1ccc(Oc2nccc(-c3c(-c4ccc(F)cc4)ncn3C3CCNCC3)n2)cc1`, the inhibition in [1] was found to be 0.04%; in experiment [2], 1.11%; in experiment [3] it was 3.63%; in experiment [4] it was 1.38%; in experiment [5], 2%; in experiment [6] it was 5.66%. Besides, the inhibition in experiment [7] amounted to 14.7%; in experiment [8], 3.65%; in [9], 19.4%; in [10], 4.53%; in [11] it was 4.95%; in experiment [12] it was 3.27%. In addition, the inhibition is 5.22% in experiment [13]; 1.61% in [14]; 2.6% in experiment [15]; 6.84% in experiment [16]; 36.5% in experiment [17]; 3.65% in [18]. Besides, the values for the inhibition in experiment [19] and in [20] were 14.8% and 3.26%, respectively.

The record behind these values is ChEMBL document CHEMBL1961873, “Compounds: GSK PKIS; Assays: Nanosyn kinase panel” (2012).
